Columns and labels:
[1] = test system: Vero E6 infected with SARS-CoV-2; experiment: morphology score (similarity to uninfected cells); higher = more like uninfected cells; conditions: 24 h
[2] = test system: Vero E6 infected with SARS-CoV-2; experiment: SARS-CoV-2 infection rate relative to infected DMSO; higher = more infection, active = 60 or less; conditions: 24 h

## COc1ccnc(C[S+]([O-])c2nc3cc(OC(F)F)ccc3[nH]2)c1OC (stereo not given) [pantoprazole] (10 µM)
[1]
  morphology score: -0.142
[2]
  SARS-CoV-2 infection rate: 104% (inactive)

## O=C1/C(=C/c2ccccc2)C[C@@]2(O)[C@H]3Cc4ccc(O)c5c4[C@@]2(CCN3CC2CC2)[C@H]1O5 (0.833333 µM)
[1]
  morphology score: 0.732
[2]
  SARS-CoV-2 infection rate: 23.5% (active)

## CC(C)(C)c1cc(C(=O)/C(C#N)=N/Nc2cccc(Cl)c2)no1 (10 µM)
[1]
  morphology score: -0.0513
[2]
  SARS-CoV-2 infection rate: 104% (inactive)

## CC(=O)O[C@H]1C[C@H](O[C@H]2[C@@H](O)C[C@H](O[C@H]3[C@@H](O)C[C@H](O[C@H]4CC[C@@]5(C)[C@H](CC[C@@H]6[C@@H]5C[C@@H](O)[C@]5(C)[C@@H](C7=CC(=O)OC7)CC[C@]65O)C4)O[C@@H]3C)O[C@@H]2C)O[C@H](C)[C@H]1O[C@@H]1O[C@H](CO)[C@@H](O)[C@H](O)[C@H]1O [lanatoside-C] (0.833333 µM)
[1]
  morphology score: -0.0895
[2]
  SARS-CoV-2 infection rate: 102% (inactive)

## CN1[C@@H]2CC[C@H]1C[C@@H](OC1c3ccccc3CCc3ccccc31)C2 [deptropine] (0.833333 µM)
[1]
  morphology score: 0.24
[2]
  SARS-CoV-2 infection rate: 100% (inactive)

## CS(=O)(=O)OC[C@H](O)[C@@H](O)COS(C)(=O)=O [treosulfan] (10 µM)
[1]
  morphology score: -0.204
[2]
  SARS-CoV-2 infection rate: 118% (inactive)

## N=C(NCCCCCCNC(=N)NC(=N)Nc1ccc(Cl)cc1)NC(=N)Nc1ccc(Cl)cc1 [chlorhexidine] (0.833333 µM)
[1]
  morphology score: 0.277
[2]
  SARS-CoV-2 infection rate: 58% (active)

## C[C@@H](Oc1cc(-n2cnc3ccc(CN4CCN(C)CC4)cc32)sc1C(N)=O)c1ccccc1C(F)(F)F (0.833333 µM)
[1]
  morphology score: 0.0643
[2]
  SARS-CoV-2 infection rate: 94% (inactive)

## C[C@]12CC[C@H](O)C[C@H]1CC[C@@H]1[C@@H]2CC[C@]2(C)[C@@H](C3=CC(=O)OC3)CC[C@]12O [digitoxigenin] (0.833333 µM)
[1]
  morphology score: -0.0679
[2]
  SARS-CoV-2 infection rate: 108% (inactive)

## CCc1ccccc1OC[C@@H](O)CN[C@H]1CCCc2ccccc21 (10 µM)
[1]
  morphology score: 0.0335
[2]
  SARS-CoV-2 infection rate: 93% (inactive)

## N#Cc1ccc2[nH]c(O)c(-c3ccc(CN4CCOCC4)cn3)c2c1 (10 µM)
[1]
  morphology score: -0.238
[2]
  SARS-CoV-2 infection rate: 100% (inactive)

## CCCCCCCCCCCCCCCC(=O)O[C@@H]1[C@@H](O)[C@@H](O)[C@@H]([C@H](NC(=O)[C@@H]2C[C@@H](CCC)CN2C)[C@H](C)Cl)O[C@@H]1SC [clindamycin-palmitate] (10 µM)
[1]
  morphology score: 0.0793
[2]
  SARS-CoV-2 infection rate: 108% (inactive)

## Cc1cc(OCCCS(C)(=O)=O)cc(C)c1-c1cccc(COc2ccc3c(c2)OC[C@H]3CC(=O)O)c1 (10 µM)
[1]
  morphology score: 0.0278
[2]
  SARS-CoV-2 infection rate: 108% (inactive)

## O=C(c1cncc(Br)c1)N1CCC(N2CCCC2)CC1 (10 µM)
[1]
  morphology score: 0.146
[2]
  SARS-CoV-2 infection rate: 108% (inactive)

## CCCCC1=NC2(CCCC2)C(=O)N1Cc1ccc(-c2ccccc2-c2nnn[nH]2)cc1 [irbesartan] (10 µM)
[1]
  morphology score: 0.0469
[2]
  SARS-CoV-2 infection rate: 96.5% (inactive)

## CCCCCC(=O)O[C@]1(C(C)=O)CC[C@H]2[C@@H]3CCC4=CC(=O)CC[C@]4(C)[C@H]3CC[C@@]21C [17-hydroxyprogesterone-caproate] (10 µM)
[1]
  morphology score: 0.523
[2]
  SARS-CoV-2 infection rate: 85.5% (inactive)

## Cc1ccccc1C(=O)Nc1ccc(C(=O)N2CCCC(N(C)C)c3ccccc32)cc1 (stereo not given) [mozavaptan] (0.833333 µM)
[1]
  morphology score: 0.0205
[2]
  SARS-CoV-2 infection rate: 117% (inactive)

## O=C(O)[C@H]1CCCN(CCC=C(c2ccccc2)c2ccccc2)C1 (racemic) (10 µM)
[1]
  morphology score: 0.0757
[2]
  SARS-CoV-2 infection rate: 88.5% (inactive)

## Nc1ccncc1N [amifampridine] (10 µM)
[1]
  morphology score: 0.0643
[2]
  SARS-CoV-2 infection rate: 92% (inactive)

## O=C(COP(=O)(O)O)[C@@H](O)[C@H](O)[C@H](O)COP(=O)(O)O [fosfructose] (10 µM)
[1]
  morphology score: -0.202
[2]
  SARS-CoV-2 infection rate: 120% (inactive)

## C=CC(=O)Nc1cccc(Nc2nc(Nc3ccc(OCCOC)cc3)ncc2F)c1 (0.833333 µM)
[1]
  morphology score: -0.0246
[2]
  SARS-CoV-2 infection rate: 116% (inactive)

## CCn1cc(-c2cccc(C(F)(F)F)c2)c2sc(C(=N)NC3CCS(=O)(=O)CC3)cc2c1=O (10 µM)
[1]
  morphology score: -0.122
[2]
  SARS-CoV-2 infection rate: 110% (inactive)

## C[C@@H](O)[C@H]1C(=O)N2C(C(=O)[O-])=C(SC3Cn4cnc[n+]4C3)[C@H](C)[C@H]12 (stereo not given in full) [biapenem] (10 µM)
[1]
  morphology score: -0.0332
[2]
  SARS-CoV-2 infection rate: 99.5% (inactive)

## CC1(C)CN(C(=O)c2ccc(-c3cccc4nc(NC(=O)C5CC5)nn34)cc2)C1 [solcitinib] (10 µM)
[1]
  morphology score: 0.0939
[2]
  SARS-CoV-2 infection rate: 110% (inactive)

## C#Cc1cccc(Nc2ncnc3cc(OCCOC)c(OCCO)cc23)c1 (10 µM)
[1]
  morphology score: -0.0889
[2]
  SARS-CoV-2 infection rate: 116% (inactive)

## c1coc(CNc2ncnc3[nH]cnc23)c1 [kinetin] (10 µM)
[1]
  morphology score: 0.0735
[2]
  SARS-CoV-2 infection rate: 104% (inactive)

## C[N+](C)(C)CC(O)CC(=O)[O-] (stereo not given) [carnitine-(D/L)] (10 µM)
[1]
  morphology score: -0.213
[2]
  SARS-CoV-2 infection rate: 117% (inactive)

## CNC(=O)c1cc(Oc2ccc(NC(=O)Nc3ccc(Cl)c(C(F)(F)F)c3)c(F)c2)ccn1 [regorafenib] (0.833333 µM)
[1]
  morphology score: 0.0372
[2]
  SARS-CoV-2 infection rate: 110% (inactive)

## O=S(=O)(O)CCSSCCS(=O)(=O)O [dimesna] (10 µM)
[1]
  morphology score: 0.144
[2]
  SARS-CoV-2 infection rate: 104% (inactive)

## CN[C@H]1CC[C@@H](c2ccc(Cl)c(Cl)c2)c2ccccc21 (0.833333 µM)
[1]
  morphology score: 0.143
[2]
  SARS-CoV-2 infection rate: 89.5% (inactive)

## NC(=O)c1cccc(-c2cccc(OC(=O)NC3CCCCC3)c2)c1 (10 µM)
[1]
  morphology score: 0.00303
[2]
  SARS-CoV-2 infection rate: 104% (inactive)

## Cc1nnc(NS(=O)(=O)c2ccc(N)cc2)s1 [sulfamethizole] (10 µM)
[1]
  morphology score: 0.0585
[2]
  SARS-CoV-2 infection rate: 108% (inactive)

## O=C(O)C[C@H](O)C[C@H](O)/C=C/c1c(C2CC2)nc2ccccc2c1-c1ccc(F)cc1 [pitavastatin] (10 µM)
[1]
  morphology score: -0.127
[2]
  SARS-CoV-2 infection rate: 115% (inactive)

## COc1cc(NS(C)(=O)=O)ccc1Nc1c2ccccc2nc2ccccc12 [amsacrine] (10 µM)
[1]
  morphology score: -0.0803
[2]
  SARS-CoV-2 infection rate: 108% (inactive)

## O=C(O)CCCC[C@@H]1CCSS1 [thioctic-acid] (10 µM)
[1]
  morphology score: 0.0028
[2]
  SARS-CoV-2 infection rate: 106% (inactive)

## Cc1c(C(=O)NN2CCCCC2)nn(-c2ccc(Cl)cc2Cl)c1-c1ccc(I)cc1 (10 µM)
[1]
  morphology score: 0.254
[2]
  SARS-CoV-2 infection rate: 93% (inactive)

## COc1cc(C)[nH]c(=O)c1CNC(=O)c1c(C)n([C@H](C)C2CCOCC2)c2ccccc12 (10 µM)
[1]
  morphology score: 0.0908
[2]
  SARS-CoV-2 infection rate: 96.5% (inactive)

## O=c1[nH]cnc2c1cnn2[C@@H]1O[C@H](CO)[C@@H](O)[C@H]1O [allopurinol-riboside] (10 µM)
[1]
  morphology score: 0.0253
[2]
  SARS-CoV-2 infection rate: 109% (inactive)

## COc1cc2ncnc(Nc3cccc(Br)c3)c2cc1OC (10 µM)
[1]
  morphology score: -0.238
[2]
  SARS-CoV-2 infection rate: 104% (inactive)

## Cc1ccccc1OCC(O)CO (stereo not given) [mephenesin] (10 µM)
[1]
  morphology score: 0.141
[2]
  SARS-CoV-2 infection rate: 99.5% (inactive)

## CCCNC(C)C(=O)Nc1c(C)csc1C(=O)OC (stereo not given) [articaine] (10 µM)
[1]
  morphology score: 0.0926
[2]
  SARS-CoV-2 infection rate: 98% (inactive)

## Cc1cc(C)nc(NS(=O)(=O)c2ccc(NC(=S)NC(=O)COc3ccc(Br)cc3Cl)cc2)n1 (10 µM)
[1]
  morphology score: 0.0709
[2]
  SARS-CoV-2 infection rate: 108% (inactive)

## CCCc1cc(C(N)=S)ccn1 [protionamide] (10 µM)
[1]
  morphology score: 0.198
[2]
  SARS-CoV-2 infection rate: 98% (inactive)

## Clc1cccc(C(c2ccc3[nH]cnc3c2)n2ccnc2)c1 (stereo not given) [liarozole] (10 µM)
[1]
  morphology score: 0.138
[2]
  SARS-CoV-2 infection rate: 98% (inactive)

## Cc1cc(O)c2c(c1)C(=O)c1cccc(O)c1C2=O [chrysophanic-acid] (10 µM)
[1]
  morphology score: -0.0993
[2]
  SARS-CoV-2 infection rate: 110% (inactive)

## CC(C)(C)c1ccc(-c2nc3c(N4CCN(Cc5ccc6nccnc6c5)CC4)cccc3[nH]2)cc1 (0.833333 µM)
[1]
  morphology score: 0.0532
[2]
  SARS-CoV-2 infection rate: 102% (inactive)

## Cc1ccc(S(=O)(=O)NC(=O)NN2CC3CCCC3C2)cc1 (stereo not given) [gliclazide] (10 µM)
[1]
  morphology score: 0.0635
[2]
  SARS-CoV-2 infection rate: 106% (inactive)

## COc1cc(-c2ccc(=O)[nH]n2)ccc1OC(F)F [zardaverine] (10 µM)
[1]
  morphology score: 0.289
[2]
  SARS-CoV-2 infection rate: 83.5% (inactive)

## CCCOC(=O)c1ccc(O)cc1 [propyl 4-hydroxybenzoate] (10 µM)
[1]
  morphology score: -0.0462
[2]
  SARS-CoV-2 infection rate: 111% (inactive)

## CC(=O)N(O)[C@@H]1c2cc(C#N)ccc2OC(C)(C)[C@H]1O (10 µM)
[1]
  morphology score: 0.477
[2]
  SARS-CoV-2 infection rate: 59% (active)

## Nc1nccc(-c2c(-c3ccc(F)cc3)ncn2C2CCCCC2)n1 (0.833333 µM)
[1]
  morphology score: 0.197
[2]
  SARS-CoV-2 infection rate: 103% (inactive)

## COc1cc2c(cc1OC)CC(=O)N(CCCN(C)C[C@H]1Cc3cc(OC)c(OC)cc31)CC2 [ivabradine] (10 µM)
[1]
  morphology score: 0.15
[2]
  SARS-CoV-2 infection rate: 112% (inactive)

## CC(C)(C)c1ccc(/C=C/C(=O)Nc2ccc3c(c2)OCCO3)cc1 (10 µM)
[1]
  morphology score: -0.068
[2]
  SARS-CoV-2 infection rate: 110% (inactive)

## O=C(Nc1ccc(Br)cc1)c1cc(Br)cc(Br)c1O [tribomsalan] (10 µM)
[1]
  morphology score: 0.043
[2]
  SARS-CoV-2 infection rate: 106% (inactive)

## O=C(NO)c1cnc(N2CCN(S(=O)(=O)c3ccc4ccccc4c3)CC2)nc1 (10 µM)
[1]
  morphology score: -0.145
[2]
  SARS-CoV-2 infection rate: 115% (inactive)

## CCC(C)(C)C(=O)O[C@H]1C[C@@H](C)C=C2C=C[C@H](C)[C@H](CC[C@@H]3C[C@@H](O)CC(=O)O3)[C@H]21 [simvastatin] (0.833333 µM)
[1]
  morphology score: -0.0774
[2]
  SARS-CoV-2 infection rate: 26.5% (active)

## O=[N+]([O-])c1cn2c(n1)OC[C@@H](OCc1ccc(OC(F)(F)F)cc1)C2 [pretomanid] (10 µM)
[1]
  morphology score: 0.0902
[2]
  SARS-CoV-2 infection rate: 112% (inactive)

## O=C(NC[C@H]1CN(c2ccc(N3CCOCC3=O)cc2)C(=O)O1)c1ccc(Cl)s1 [Rivaroxaban (Xarelto)] (10 µM)
[1]
  morphology score: 0.193
[2]
  SARS-CoV-2 infection rate: 97.5% (inactive)

## CCN(CC)CCOc1ccc(Cc2ccccc2)cc1 (10 µM)
[1]
  morphology score: 0.39
[2]
  SARS-CoV-2 infection rate: 71% (inactive)

## O=c1c(O)c(-c2cc(O)c(O)c(O)c2)oc2cc(O)cc(O)c12 [myricetin] (10 µM)
[1]
  morphology score: 0.195
[2]
  SARS-CoV-2 infection rate: 110% (inactive)
